# An excerpt weighted towards active compounds, which were near 11% of everything screened.
# HEK cytotox = kills HEK 293 cells | HEK 293 viability, ATP luminescence (CellTiter-Glo), 48-72 h | Potency, µM (doses to about 115 µM), inactives show top-dose activity change, negative = cytotoxicity, most hits filed as inhibitors | 94,000 compounds, 6.6% hits | AID 1345083; also: nearly all actives have a fitted effect of over 60% in size
#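 ATP-coupled CellTiter-Glo luminescence served as viability read-out, recorded 10 min after reagent addition at room temperature. HEK 293 cells, 250 cells/well, had been incubated with pintool-transferred compound for 48 or 72 hr at 37 degree Celsius.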
# FLuc inh = Photinus pyralis luciferase inhibition; Potency, µM (highest dose often 115 µM), hits mostly inhibitors; AID 1347043; purified P. pyralis luciferase, luminescence, biochemical; 76,000 compounds, 2.5% hits; also: nearly all actives have a fitted effect of over 65% in size
#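 Cell-free enzyme assay, 10nM P. pyralis luciferase, luciferin and ATP each at 10uM. Inhibition profiled over a 6-point titration, read as luminescence.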
# 3T3 cytotox = kills NIH 3T3 cells; 94,000 compounds, 4.3% hits; Potency, µM (doses to about 96.7 µM), for inactives: at the top dose activity change, negative = cytotoxicity, most hits filed as inhibitors; NIH 3T3 viability, CellTiter-Glo ATP luminescence, 48-72 h; also: nearly all actives have a fitted effect of over 55% in size
#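 First NIH 3T3 cells are plated at 400 cells/well; next compound is pinned in; then plates incubate 48 or 72 hr at 37 °C; finally CellTiter-Glo is added and luminescence read after 10 min.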
# NPR1 antag = blocks ANP-stimulated signaling of human Npr1 receptor. Potency, µM (highest dose often 46.3 µM), for inactives: at the top dose activity change, negative = inhibition, most hits filed as inhibitors. 76,000 compounds, 1.6% hits. P16066. HEK293 hNpr1 GloSensor cGMP, ANP-stimulated luminescence; calls by dose curve; also: nearly all actives have a fitted effect of over 60% in size
# Target sequence (P16066 whole entry, looked up): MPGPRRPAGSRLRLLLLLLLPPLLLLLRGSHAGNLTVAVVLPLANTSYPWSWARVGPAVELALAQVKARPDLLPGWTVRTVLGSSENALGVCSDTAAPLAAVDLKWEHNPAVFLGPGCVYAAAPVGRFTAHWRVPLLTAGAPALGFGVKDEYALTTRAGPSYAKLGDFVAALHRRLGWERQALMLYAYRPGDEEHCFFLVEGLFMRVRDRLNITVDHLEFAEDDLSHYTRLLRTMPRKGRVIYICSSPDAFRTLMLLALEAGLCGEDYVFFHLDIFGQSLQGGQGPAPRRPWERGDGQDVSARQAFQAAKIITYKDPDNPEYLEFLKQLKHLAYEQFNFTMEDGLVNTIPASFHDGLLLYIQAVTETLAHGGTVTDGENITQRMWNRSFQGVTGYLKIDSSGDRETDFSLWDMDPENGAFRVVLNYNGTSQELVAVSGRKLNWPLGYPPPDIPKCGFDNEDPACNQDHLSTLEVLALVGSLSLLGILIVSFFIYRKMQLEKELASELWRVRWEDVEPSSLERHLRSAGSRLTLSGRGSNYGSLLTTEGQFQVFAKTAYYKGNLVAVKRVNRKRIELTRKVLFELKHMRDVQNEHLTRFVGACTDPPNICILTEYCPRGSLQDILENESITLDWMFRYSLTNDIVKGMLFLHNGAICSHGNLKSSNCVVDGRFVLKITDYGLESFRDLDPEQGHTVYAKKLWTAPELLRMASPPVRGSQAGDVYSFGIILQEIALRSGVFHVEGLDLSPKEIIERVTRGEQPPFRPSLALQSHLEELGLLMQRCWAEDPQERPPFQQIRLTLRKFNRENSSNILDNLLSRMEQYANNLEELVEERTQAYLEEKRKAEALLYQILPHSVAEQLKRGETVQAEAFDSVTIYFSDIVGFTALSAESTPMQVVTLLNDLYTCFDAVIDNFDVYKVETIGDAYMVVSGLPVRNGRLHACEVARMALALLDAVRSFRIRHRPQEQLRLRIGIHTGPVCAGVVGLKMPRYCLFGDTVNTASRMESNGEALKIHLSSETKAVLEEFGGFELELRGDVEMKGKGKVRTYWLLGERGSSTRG
#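 Compound pre-incubated 30 min at room temperature on GloSensor-loaded HEK293 cells stably carrying hNpr1 and the pGS-40F cGMP biosensor. Stimulation uses hNppA at 0.1 nM final; luminescence is taken at baseline and 20 min post-agonist.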
# Active calls of the source: *; i = inactive; ? = inconclusive; . = not tested or not shown; [ ] = dose if it differs, or a comment. Unless noted, calls follow the shape of the dose curve; as a rule, active = well fitted curve in the direction sought with a large enough effect; inconclusive = small, poorly fitted or top-dose-only effect, or another doubt; inactive = no such curve, though single readings can be large; an effect the other way counts as inactive or inconclusive. % is scaled to controls: 0 for no effect and ±100 for the full control effect; potency is read from the fitted curve at half-maximal effect.
SMILES,HEK cytotox,FLuc inh,3T3 cytotox,NPR1 antag
Cc1cc(C)cc(NC(=O)c2ccc3c(c2)N(C)C2CCCN2C3=O)c1 (stereo not given),71µM*,i,-26%,9%
CC1=C[C@@H](CNC(=O)C(C)(C)C)[C@H](C(C)C)C[C@H]1Cc1nnc(-c2ccccc2F)o1,32µM*,i,?,-27%[70.6 µM]
O=C(CCC1CCCC1)NCC1CCCCC(=O)N1 (stereo not given),-4%,.,i,.
O=C(Cc1cccc(Cl)c1)NCCNC(=O)c1cccc(-c2ccc(C(F)(F)F)cc2)c1,?,.,-38%,.
O=C(NCc1ccccn1)c1ccc2nnc(-c3ccc(OC(F)(F)F)cc3)n2c1,-10%,.,-22%,.
COc1ccc(NC(=O)N2CCc3c(C(=O)NC(C)C)cccc32)cc1,25µM*,0.28µM*,?,2.5µM*
COc1ccccc1Nc1ncc2c(n1)CN(C(=O)Cc1cccc(F)c1)CCN2,?,i,?,2%[70.6 µM]
CSc1ccc(-c2ccc3c(c2)C(=O)N2CCN(C(=O)CCC(=O)O)C[C@H]2C(=O)N3)cc1,-2%,32µM*,-4%,4%
CCC(=O)NC1CCN(c2ccnc3ccnn23)CC1,i,.,i,.
COc1ccccc1C(=O)N1CCCN(c2cc(-c3ccc(Br)cc3)[nH]n2)CC1,40µM*,i,?,?
O=C(NCC(F)(F)F)C1CCCN1C(=O)c1cccc(-c2cccnc2)c1 (stereo not given),1%,.,-11%,.
COc1ccc(-c2noc(CCCC(=O)N3CCCn4nc(-c5ccc(F)cc5)cc4C3)n2)cc1OC,32µM*,.,?,.
CCOC(=O)N1[C@@H](c2ccccc2)[C@@H](C(=O)O)C[C@]12CCCCN(CCOC)C2=O,-10%,.,?,.
COc1cccc(NC(=O)c2ccc3c(c2)NC(C)(CNc2ccccc2)CO3)c1 (stereo not given),40µM*,?,28µM*,?
COc1ccccc1-n1c(=O)c(C(=O)NC(C)C)nc2cccnc21,-7%[172 µM],.,-21%[138 µM],.
O=C1NC(=NC2CCCC2)C2(CCN(Cc3cccnc3)CC2)N1c1cc(F)cc(F)c1,i,.,32µM*,.
CN1CC2(CCOC2)N(C2CCN(C(=O)C3CCCC3)CC2)C1=O (stereo not given),-2%,.,-12%,.
O=C(C1CCCN1C(=O)Cc1ccc(F)cc1)N1CCC(N2CCOCC2=O)CC1 (stereo not given),-1%,.,-18%,.
Cc1ccc(NC2=N[C@H]3[C@@H](O)[C@H](O)C[C@H](C(=O)N4CCC(C(N)=O)CC4)[C@H]3S2)cc1,-4%[172 µM],50µM*,1%[174 µM],-1%[70.6 µM]
O=C(NCc1ccco1)c1ccc(-c2ccc(N3CCCCCC3)nc2)cc1,40µM*,?,?,-20%
CCOC(=O)[C@H]1[C@@H](O)C(=O)N(Cc2ccccc2)C12CCN(C(=O)CC(C)(C)C)CC2,?,.,22µM*,.
CCCNC(=O)NC[C@@H]1C=C(C)[C@H](Cc2nc3ccc(OC)cc3[nH]2)C[C@H]1C(C)C,?,i,40µM*,?
CCc1nncn1C1CCN(S(=O)(=O)c2ccc(Cl)s2)CC1,?,.,-26%,.
CCCCN(C)C(=O)c1csc(N2CCN(c3ccccc3)CC2)n1,35µM*,i,?,?
CC(C)(C)CC(=O)N1CCC(O)(c2csc(CN3CCc4ccccc4C3)n2)CC1,71µM*,i,?,-21%[70.6 µM]
SMILES,HEK cytotox,FLuc inh,3T3 cytotox,NPR1 antag
COc1cccc(-c2ccc(CN3CCCC3C(=O)N3CCN(c4ncccn4)CC3)cc2)c1 (stereo not given),?,.,20µM*,.
O=C(C1CCCC1)N1CCc2nc(-c3ccccc3)nc(-c3ccc(Cl)cc3)c2C1,35µM*,i,?,-13%
Cc1ccc(NC(=O)N2CCC3(CC2)C(=O)N(CC(=O)N2CCCC2)CN3c2ccccc2)cc1,?,8.9µM*,?,-3%
CCN1c2cc(C(=O)Nc3ccc(C)cc3)ccc2C(=O)N2CCCCCC21 (stereo not given),40µM*,?,?,-24%
COC[C@@H]1CN(S(=O)(=O)c2cccc(C)c2)C[C@H]1c1nc(C)no1,i,i,-5%,0%
Cc1noc(C)c1[S+](=O)([O-])N1CCN(CCn2nc3n(c2=O)CCCC3)CC1,-21%,.,-4%,.
COc1cc(NC(=O)c2cc3c(N4CCCC4)nc(C)cn3n2)cc(OC)c1OC,45µM*,i,?,0%
COc1cccc(C(=O)N2CC(Oc3cccc(-c4nc(-c5ccccc5)no4)c3)C2)c1,?,?,?,-4%
COc1ccc(NC(=O)c2ccc3oc(-c4ccncc4)nc3c2)cc1,-19%,.,-8%,.
Cn1ccc2c(C(=O)NCC3CCC(=O)N3)nc(-c3ccccc3O)cc21 (stereo not given),?,i,40µM*,0%[70.6 µM]
O=C(NCC(F)(F)F)C1CN(c2ccccc2)C(=O)N1 (stereo not given),?,i,-15%[138 µM],18%[70.6 µM]
OCC1(Cc2ccccc2Cl)CCN(Cc2cc3ccccc3o2)CC1,18µM*,i,?,?
CNC(=O)c1cc(C2CC2)nc2onc(C3CCN([S+](=O)([O-])c4ccccc4)C3)c12 (stereo not given),?,.,-19%,.
CC(=O)c1cccc(NC(=O)Cn2c(-c3ccc(F)cc3)nc(C)c(CCO)c2=O)c1,?,i,?,-6%
COc1ccc(Cl)cc1NC(=O)CCC1CCCN(C(=O)c2ccoc2C)C1 (stereo not given),32µM*,i,?,0%
CC(C)Oc1ccc(C(=O)N2CCC3(CC2)C(=O)N(C)c2ccccc23)cc1,?,i,-10%,3%
O=C(NC1CCCCC1)c1cnc2c(c1)N([S+](=O)([O-])c1cccnc1)CCC2,-10%[172 µM],i,89µM*,4%[70.6 µM]
O=C(NCCN[S+](=O)([O-])c1cccc(C(F)(F)F)c1)c1ccc(-c2cncnc2)cc1,89µM*,.,-31%,.
O=C(Cn1c2c(c(=O)n1Cc1ccccc1)CCN(Cc1ccccc1)C2)N1CCC(c2ccccc2)CC1,?,i,-36%,-12%
COc1ccc(CN2CC[C@@H](CO)N(C)c3nc(C)ccc3C2)cc1,?,i,-20%[174 µM],-1%[70.6 µM]
COCCn1c(=O)c(C(=O)NCc2ccc(F)c(F)c2)nc2cccnc21,-11%,.,-29%,.
C[S+](=O)([O-])c1ccc(-c2nnc3ccc(C(=O)NC4CCCCC4)cn23)cc1,-12%,.,-8%,.
OC1CN(Cc2ccccc2)CCN(c2nc(-c3ccccc3)no2)C1 (stereo not given),?,40µM*,-10%,?
CN(C)c1ccc2ncc(Nc3ccccc3)n2n1,112µM*,?,?,-19%[70.6 µM]
Cc1nnc(CN2CCOc3c(O)cc(-c4ccccc4C)cc3C2)s1,?,i,?,-1%
Cc1nnc2ccc(N3CCCC(NC(=O)c4cccc(Cl)c4)C3)nn12 (stereo not given),79µM*,.,?,.
COc1ccc([C@H]2C[C@@H](O)[C@@H](O)[C@@H]2NC(=O)c2cc3ccccc3s2)cc1,79µM*,i,?,?
COc1ccc(C(=O)NC2CCN(c3ccc4nnc(C5CC5)n4n3)C2)cc1 (stereo not given),-19%,.,-18%,.

# Screening data deposited in PubChem BioAssay by National Center for Advancing Translational Sciences (NCATS).
